# Bioassay records: PubChem, Broad Institute
# PRC2 inh: EZH2/PRC2 methyltransferase inhibitors, primary screen, biochemical, DELFIA time-resolved fluorescence, single point. Histone-lysine N-methyltransferase EZH2 (Homo sapiens), Q15910. PRC2 H3K27 methylation, DELFIA TRF, 1 h. inhibition, % at 12.5 µM. actives 0.35% (n = 57,000). AID 651548, 2012;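 active means mean inhibition of replicates at least 50% and every single replicate also reaching 50%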;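 further: dimethyl H3K27 on biotinylated H3 21-44 peptide detected by antibody; plate controls were median neutral control wells for no effect and median positive control wells for full effect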
# Target sequence (Q15910 whole entry, looked up): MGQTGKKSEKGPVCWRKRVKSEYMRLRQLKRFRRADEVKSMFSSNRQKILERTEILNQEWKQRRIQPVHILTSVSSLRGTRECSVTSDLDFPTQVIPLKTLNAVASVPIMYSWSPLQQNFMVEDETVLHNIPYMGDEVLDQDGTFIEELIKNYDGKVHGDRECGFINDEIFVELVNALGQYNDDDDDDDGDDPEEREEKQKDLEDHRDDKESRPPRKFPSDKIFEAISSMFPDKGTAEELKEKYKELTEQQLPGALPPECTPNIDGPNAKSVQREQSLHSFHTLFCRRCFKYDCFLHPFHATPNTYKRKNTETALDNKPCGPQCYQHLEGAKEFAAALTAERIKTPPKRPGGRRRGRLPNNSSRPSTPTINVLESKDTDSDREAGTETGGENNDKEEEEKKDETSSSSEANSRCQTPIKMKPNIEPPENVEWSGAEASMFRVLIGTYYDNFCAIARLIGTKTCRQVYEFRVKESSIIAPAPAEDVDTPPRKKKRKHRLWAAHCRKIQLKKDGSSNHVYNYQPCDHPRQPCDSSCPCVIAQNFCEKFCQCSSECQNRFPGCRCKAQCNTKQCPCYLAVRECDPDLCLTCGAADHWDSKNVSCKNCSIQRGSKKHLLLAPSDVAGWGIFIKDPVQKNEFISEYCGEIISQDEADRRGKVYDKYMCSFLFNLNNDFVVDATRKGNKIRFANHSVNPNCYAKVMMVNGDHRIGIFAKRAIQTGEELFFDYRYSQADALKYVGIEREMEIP
# An asterisk follows results filed as active. Only a selection was taken, and hits are over-represented in it overall.
SMILES,PRC2 inh
COc1cc2cc(c1Cl)N(C)C(=O)CC(OC(=O)C(C)C)C1(C)OC1C(C)C1CC(O)(NC(=O)O1)C(OC)/C=C/C=C(/C)C2 (configuration not stated),6
CCCCC/C=C/C/C=C/C/C=C/C/C=C/CCCC(=O)NCCCC(=O)O,81*
Cc1ccnc(NC(c2ccccc2[N+](=O)[O-])c2ccc3ccc(C)nc3c2O)c1 (configuration not stated),-15
N#CC(O[C@@H]1O[C@H](CO)[C@@H](O)[C@H](O)[C@H]1O)c1ccccc1 (some centres not stated),97*
C=CC1CN2CCC1CC2C(OC(=O)c1ccco1)c1ccnc2ccccc12 (configuration not stated),-7
Fc1ccc(Sc2c(F)c(F)nc(N3CCNCC3)c2F)cc1,-10
CCCCC/C=C\C/C=C\C/C=C\C/C=C\CCCC(=O)NCCO,16
CC(CCc1ccc(O)cc1)O[C@@H]1O[C@H](CO[C@H]2OC[C@](O)(CO)[C@H]2O)[C@@H](O)[C@H](O)[C@H]1O (some centres not stated),94*
O=C(CCl)c1cc(Br)c(Br)s1,7
CCCCC/C=C\C/C=C\C/C=C\C/C=C\CCCC(=O)NCC(=O)O,3
COC(=O)C1=CO[C@H](C)[C@@H]2CN3CCC4(C(=O)Nc5ccccc54)C3C[C@H]12 (some centres not stated),2
O=c1ccc2cc(OC3O[C@H](CO)[C@@H](O)[C@H](O)[C@H]3O)c(O)cc2o1 (some centres not stated),18
COc1ccc(CCNCc2cc(Cl)cc(Cl)c2OC)cc1OC,-7
CN1Cc2c(ccc3c2OCO3)[C@@H]2[C@H]1c1cc3c(cc1C[C@@H]2O)OCO3,-11
CCOc1ccc(C(Nc2ccccc2)P2(=S)OCCCO2)cc1 (configuration not stated),16
